From PubChem BioAssay
A number with no mark means an inactive call. The source made the active and inactive calls. Unless noted, no stated cut-off is given here; in the data, active means inhibition above about 42%; inactive means the rest.

Assays:
[1] = StAR promoter reporter inhibitors, counter-screen for LRH-1 inverse agonist project, cell-based, luminescence, high throughput (AID 651611; in the data active means inhibition above about 28%); conditions: StAR promoter luciferase reporter counterscreen, at 3.6 µM, hits give high values
[2] = target: Nuclear receptor subfamily 5 group A member 2 (Homo sapiens) (UniProt O00482); assay: LRH-1 (NR5A2) inverse agonists, retest, confirmation, cell-based, luminescence (AID 651613); conditions: cell-based LRH-1 luciferase reporter, inverse agonism; at 3.6 µM; hits give high values;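 further: HEK293T cells co-transfected with LRH-1 and StAR promoter luciferase reporter; 0% = vehicle wells and 100% = parental cells lacking receptor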
[3] = target: Steroidogenic factor 1 (Homo sapiens) (UniProt Q13285); assay: SF1 (NR5A1) inverse agonists, counter-screen for LRH-1 inverse agonist project, cell-based, luminescence, high throughput (AID 651614; in the data active means inhibition above about 44%;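 further: cells cotransfected with StAR promoter reporter and SF1 expression vector; 0% = vehicle on cells with receptor and 100% = vehicle on cells lacking receptor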); conditions: cell-based SF1 luciferase reporter, at 3.6 µM, hits give high values
[4] = VP16 transactivation reporter inhibitors, counter-screen for LRH-1 inverse agonist project, cell-based, luminescence, high throughput (AID 651615; in the data active means inhibition above about 33%); conditions: Gal4-VP16 luciferase reporter cells, at 3.6 µM, hits give high values

Sequence of Steroidogenic factor 1 (Homo sapiens) (Q13285 whole entry, looked up, the tested form may be a part): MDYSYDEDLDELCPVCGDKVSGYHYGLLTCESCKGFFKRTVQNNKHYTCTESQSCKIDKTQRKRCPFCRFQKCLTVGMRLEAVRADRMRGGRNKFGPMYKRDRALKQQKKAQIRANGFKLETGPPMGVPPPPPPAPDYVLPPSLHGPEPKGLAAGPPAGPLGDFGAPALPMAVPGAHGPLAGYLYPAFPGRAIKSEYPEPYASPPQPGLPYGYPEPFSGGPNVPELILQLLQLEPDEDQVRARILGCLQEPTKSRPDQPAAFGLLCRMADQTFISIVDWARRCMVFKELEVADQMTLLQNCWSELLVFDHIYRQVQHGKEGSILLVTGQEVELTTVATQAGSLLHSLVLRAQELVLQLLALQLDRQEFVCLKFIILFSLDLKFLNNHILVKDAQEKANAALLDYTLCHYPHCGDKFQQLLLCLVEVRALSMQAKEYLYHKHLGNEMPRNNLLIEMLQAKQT
Sequence of Nuclear receptor subfamily 5 group A member 2 (Homo sapiens) (O00482 whole entry, looked up): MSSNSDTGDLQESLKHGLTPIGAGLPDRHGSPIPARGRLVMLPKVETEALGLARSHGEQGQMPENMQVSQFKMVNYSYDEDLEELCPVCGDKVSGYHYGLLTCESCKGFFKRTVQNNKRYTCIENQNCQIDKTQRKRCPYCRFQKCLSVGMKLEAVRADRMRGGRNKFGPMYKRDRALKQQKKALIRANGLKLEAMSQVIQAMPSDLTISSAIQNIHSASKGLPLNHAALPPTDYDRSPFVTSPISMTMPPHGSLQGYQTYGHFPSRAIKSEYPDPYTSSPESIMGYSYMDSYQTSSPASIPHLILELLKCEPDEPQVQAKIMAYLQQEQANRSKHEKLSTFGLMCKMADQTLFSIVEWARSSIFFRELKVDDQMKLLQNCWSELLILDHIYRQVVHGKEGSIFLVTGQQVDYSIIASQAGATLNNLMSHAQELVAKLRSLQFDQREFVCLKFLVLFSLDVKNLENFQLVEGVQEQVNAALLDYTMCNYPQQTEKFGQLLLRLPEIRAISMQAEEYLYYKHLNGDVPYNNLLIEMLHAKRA

Structure (SMILES)	inhibition [1]	inhibition [2]	inhibition [3]	inhibition [4]
COc1ccc(S(=O)(=O)Nc2ccc(CC#N)cc2)cc1	-4.36%	31.7%	29.7%	-0.34%
Cc1cc(Br)ccc1NC(=O)CN1C(=O)C2CC=CCC2C1=O (stereo unspecified)	7.07%	61.7% (active)	44.1% (active)	-7.81%
COc1ccc(CCNC(=O)COC(=O)C23CC4CC(CC(C4)C2)C3)cc1	17.5%	57% (active)	48.7% (active)	1.82%
O=C(N/N=C/c1ccc([N+](=O)[O-])o1)c1ccc2c(c1)OCO2	37.2% (active)	78.3% (active)	91.2% (active)	-5.58%
O=C1C=C(NCCc2ccccc2)C2(CCCCC2)O1	3.62%	59.9% (active)	49.5% (active)	-3.99%
O=C(OCC(=O)N1CCN(c2ccccc2)CC1)c1ccc2ccccc2n1	9.44%	33%	22.3%	2.06%
Cn1c(=O)oc2cc(NC(=O)CCl)ccc21	51.8% (active)	61.6% (active)	71.3% (active)	-65.2%
CCOc1ccc(CCNC(=O)COC(=O)c2nc3nc(C)cc(C)n3n2)cc1OCC	9.65%	48.8% (active)	38.2%	-0.98%
Cc1ccc2c(c1)N(C)/C(=C/c1cccc[n+]1C)S2	28% (active)	61.8% (active)	64% (active)	67% (active)
N#Cc1cc([N+](=O)[O-])ccc1NC(=O)COC(=O)C1CCC(=O)N1 (stereo unspecified)	15.6%	53.7% (active)	48.9% (active)	-3.83%
CCN(CC)S(=O)(=O)c1ccc(N2CCCC2)c(NC(=O)c2ccc([N+](=O)[O-])o2)c1	19.4%	55.4% (active)	56.6% (active)	10.5%
Cc1c(NC(=S)NC(=O)c2ccc(Cl)cc2)c(=O)n(-c2ccccc2)n1C	11.3%	51.5% (active)	33.4%	-1.07%
Cc1cc(C)nc(N/N=C/c2ccc([N+](=O)[O-])o2)n1	8.46%	57.7% (active)	42.5%	-4.48%
CC(=O)Nc1ccc(NC(=O)CSc2nnc(COc3ccccc3C)n2CC2CCCO2)cc1 (stereo unspecified)	16.5%	64.6% (active)	57.3% (active)	-5.23%
COc1cc(C(=O)Nc2ccccc2N2CCN(S(C)(=O)=O)CC2)cc(OC)c1OC	9.79%	44.5% (active)	34%	-2.73%
COc1ccc(N2CCN(C(=O)C3CCC(Cn4c(=S)[nH]c5ccccc5c4=O)CC3)CC2)cc1 (stereo unspecified)	9.08%	36.1%	39.2%	26.8%
Cc1ccc2[nH]c3c(c2c1)CCN1C(=O)OC(C)(C)C31C (stereo unspecified)	10.6%	53.7% (active)	49% (active)	-1.39%
O=C(c1cccc(Cl)c1)N1CCCC(c2ccc(Cl)cc2)=N1	2.78%	49.8% (active)	57.3% (active)	3.04%
CC(=O)N[C@@H](Cc1c[nH]c2ccccc12)C(=O)OCC(=O)Nc1ccc2c(c1)OCO2	-1.82%	53.1% (active)	56.8% (active)	-4.65%
Cc1nc2ccccc2n1/N=C/c1ccc([N+](=O)[O-])o1	16.3%	70.9% (active)	68.1% (active)	15%
C/C(=N\Nc1nc2ccccc2[nH]1)c1ccccn1	71.4% (active)	83.1% (active)	73.9% (active)	2.13%
COc1ccc(-n2c(/C=C(\C)O)nc(=O)c3c(C)cc(C)nc32)cc1	12.9%	51.8% (active)	37.2%	16.7%
O=C(c1ccc(Oc2ccc(Cl)cc2)c([N+](=O)[O-])c1)N1CCCC1	-14.7%	33.5%	38%	-0.01%
Cc1c(C#N)c(O)n(CCO)c(=O)c1N=Nc1ccccc1	13.4%	44.4% (active)	41.7%	6.91%
